# Reference: the supplement of paper PMC3334620
# In all, about 33,000 sequences were measured (“E-score (-0.5 to 0.5)”: median about -0.054, highest 2% from about 0.39 on). The entries come from a sample that favours the highest values as a whole.
# Target: Ylr278c (UniProt Q05854)
# Experiment: PBM E-score (8-mer binding enrichment) (E-score (-0.5 to 0.5)); higher = stronger / more preferred TF binding
# Details: protein concentration: 200 nM; construct: GST-DNA-binding domain
# Experimental: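 Universal 'all 10-mer' protein binding microarrays (Agilent AMADID 015681) probed with GST-tagged S. cerevisiae TFs (full-length or DBD) made by in vitro transcription/translation (PURExpress), about 100-200 nM. Bound TF was detected with fluorescent anti-GST. Each ungapped 8-mer (which stands for itself and its reverse complement) is scored by the PBM enrichment score (E-score), a modified Wilcoxon-Mann-Whitney statistic from -0.5 to +0.5, computed with the Universal PBM Analysis Suite. Scale: above 0.35 generally sequence-specific binding.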
# Chain of UniProt Q05854 (Q05854 whole entry): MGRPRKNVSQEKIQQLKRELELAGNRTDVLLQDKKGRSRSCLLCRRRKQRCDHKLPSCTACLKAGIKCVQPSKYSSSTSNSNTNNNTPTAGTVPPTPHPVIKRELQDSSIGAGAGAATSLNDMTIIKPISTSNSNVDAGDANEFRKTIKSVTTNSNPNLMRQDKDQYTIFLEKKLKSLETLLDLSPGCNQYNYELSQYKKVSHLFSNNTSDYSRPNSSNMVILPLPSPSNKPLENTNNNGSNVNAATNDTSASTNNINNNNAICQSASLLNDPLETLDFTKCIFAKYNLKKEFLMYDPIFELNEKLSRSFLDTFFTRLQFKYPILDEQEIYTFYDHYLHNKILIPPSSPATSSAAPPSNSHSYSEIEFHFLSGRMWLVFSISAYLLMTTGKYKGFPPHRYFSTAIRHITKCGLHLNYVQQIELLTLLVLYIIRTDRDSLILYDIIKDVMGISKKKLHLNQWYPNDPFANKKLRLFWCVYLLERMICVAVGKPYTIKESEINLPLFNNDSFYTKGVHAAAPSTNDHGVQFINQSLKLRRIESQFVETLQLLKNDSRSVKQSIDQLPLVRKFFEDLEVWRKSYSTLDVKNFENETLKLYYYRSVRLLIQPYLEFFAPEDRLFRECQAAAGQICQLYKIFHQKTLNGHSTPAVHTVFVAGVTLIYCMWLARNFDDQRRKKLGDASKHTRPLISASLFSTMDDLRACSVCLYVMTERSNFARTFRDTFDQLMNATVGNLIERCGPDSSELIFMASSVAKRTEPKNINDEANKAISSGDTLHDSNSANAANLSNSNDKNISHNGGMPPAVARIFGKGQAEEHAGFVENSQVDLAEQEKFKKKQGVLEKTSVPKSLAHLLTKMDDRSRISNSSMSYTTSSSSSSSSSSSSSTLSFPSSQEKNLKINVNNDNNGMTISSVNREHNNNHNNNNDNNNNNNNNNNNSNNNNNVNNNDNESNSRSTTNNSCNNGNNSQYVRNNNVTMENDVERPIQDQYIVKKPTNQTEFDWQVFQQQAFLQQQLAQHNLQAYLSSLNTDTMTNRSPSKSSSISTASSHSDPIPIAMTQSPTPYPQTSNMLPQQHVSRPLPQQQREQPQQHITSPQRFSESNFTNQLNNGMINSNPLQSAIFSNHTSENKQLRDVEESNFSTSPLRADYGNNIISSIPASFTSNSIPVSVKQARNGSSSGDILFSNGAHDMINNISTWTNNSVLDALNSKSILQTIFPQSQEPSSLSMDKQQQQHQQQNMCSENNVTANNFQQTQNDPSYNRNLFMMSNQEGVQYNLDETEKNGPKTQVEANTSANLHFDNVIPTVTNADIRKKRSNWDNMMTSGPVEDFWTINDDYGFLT
row,Sequence,PBM E-score
1,ATGGAGAC,-0.103
2,GGGAGGAC,0.0177
3,CACTCCGC,0.393
4,CGTGGTAG,-0.0716
5,CATCGGTA,0.261
6,GATCGGTA,0.265
7,CACAAAGA,-0.197
8,ATGCTCCG,0.425
9,CCCAGGAG,-0.188
10,CTTCGGAA,0.419
11,ACGGGATC,0.109
12,CAGACTGG,-0.271
13,CAGGAGGA,-0.219
14,AACCGGGG,0.321
15,CTCCGTAA,0.41
16,GGAGAATA,0.189
17,AACCGGAC,0.414
18,ATCAAGAC,-0.00757
19,CAGTATCG,0.0195
20,AGCGCAGG,0.169
21,CCTAAACG,-0.0312
22,ATACCTTC,0.0292
23,CGGATGTA,0.307
24,CGACTATA,-0.0135
25,CGGACTAA,0.423

row,Sequence,PBM E-score
1,CTAGCATC,-0.167
2,AGGCACTG,-0.178
3,AAGTCCAG,-0.0689
4,CTGGAGAA,-0.141
5,GGGACTTA,-0.0692
6,AATCCGAT,0.421
7,AAGTCCTG,-0.106
8,AAATCTGT,-0.0526
9,AGGAAATC,0.178
10,ACCGCGGA,0.407
11,AAGGCCGT,0.142
12,CTACGGAA,0.197
13,ACACCCCC,-0.133
14,CCTGAAGA,-0.0995
15,CGGACGAA,0.332
16,CCGCTTTC,0.211
17,CACCGGTA,0.297
18,ATCGGAAG,0.332
19,CGGAAGTA,0.342
20,AGGCCACG,-0.0792
21,ATCGAAAG,-0.0309
22,CTGCGGCC,0.2
23,AGAAGGCC,0.0969
24,CGTGGCCC,-0.0746
25,TAAGAGGA,-0.0178

row,Sequence,PBM E-score
1,TCTCCTCA,-0.147
2,CCCTTTAA,-0.0852
3,CCGCTCCC,0.191
4,AGTCGGAA,0.408
5,ATTTCGTA,-0.062
6,AGCCCGGC,0.332
7,ATTCGGAC,0.392
8,ATACGCTC,0.00427
9,CTCCGTCA,0.421
10,ATGTCTAC,-0.1
11,ACTCATGG,-0.191
12,GTCCGGTA,0.366
13,GCGGACAC,0.216
14,GGGACATA,0.0665
15,CGACGGAA,0.339
16,CCCCGTGC,0.295
17,CACTCCGG,0.46
18,GCTCCGTA,0.405
19,CGAGCGGA,0.381
20,CCGTTGAC,0.0534
21,CCAGTAGG,-0.101
22,ATTGACCA,-0.196
23,ACCGGGAT,0.388
24,ACTCTGGA,-0.117
25,CCCATAAG,0.0166

row,Sequence,PBM E-score
1,ACGTCGGA,0.385
2,ACCGGAGT,0.481
3,AAATCCAG,-0.0486
4,ATCCGGCC,0.399
5,GCTTTTGA,-0.0305
6,GTACTGGA,-0.156
7,AAAGCACA,-0.103
8,TACGCCGA,0.293
9,ATGTCGGG,0.222
10,AGCAGACG,-0.00216
11,ACCTCATG,-0.349
12,CTGAATTC,-0.0397
13,CACGCGAC,-0.0553
14,CGCCGGTA,0.352
15,AAGCCCGC,0.266
16,CAACCCCG,0.397
17,CAGAGAAG,-0.15
18,ATCGGCGC,0.326
19,AGGAGCAA,-0.0147
20,ACTAGCGA,-0.0813
21,ACCACTTA,-0.0492
22,GACTGCGA,0.0431
23,CACCGAAA,0.184
24,ATAGTCTA,-0.141
25,CAAAGCGG,0.175

row,Sequence,PBM E-score
1,CGCTCCCG,0.115
2,ACCGGACC,0.384
3,GGATCGTA,-0.00905
4,CTCTCCCA,-0.148
5,GCTTTCCA,-0.0584
6,TGTCCTAA,-0.233
7,GCCTCCGA,0.398
8,AGTCGGAT,0.282
9,AAAGCCTA,-0.184
10,ACCAAGAT,-0.0275
11,CCGGACCA,0.369
12,ACCTCTGC,-0.209
13,GCGGAGGA,0.406
14,TAAGGACA,-0.156
15,AATGTCCA,-0.115
16,ACGGAATC,0.32
17,AAACCAGC,0.0107
18,GGACACAC,0.149
19,AGACTAAT,-0.0793
20,CCACTGAA,0.0461
21,CTAGGCAA,-0.0858
22,AGCCGGTG,0.246
23,CTTCCGGC,0.371
24,CATGCGGA,0.317
25,GATTATGA,-0.0204

row,Sequence,PBM E-score
1,ACTGACAG,-0.0502
2,CCCACGGA,0.359
3,ACACTAAC,0.0293
4,CCGATTCC,0.393
5,GAGACTAC,0.0263
6,GTCTCCGA,0.417
7,CCCCGGGA,0.378
8,GTCCGAAC,0.401
9,AAATCTGA,-0.0879
10,ATTGGACG,-0.00534
11,AGGCGGAT,0.237
12,AAACGGAC,0.197
13,ATCCGAGC,0.266
14,GACGCACA,0.146
15,CGGCCGAC,0.309
16,ATCCCGTA,0.158
17,CTGAGTGC,-0.133
18,AGTGAGGA,-0.255
19,CTTACAGA,-0.0798
20,GACCATGA,0.0081
21,AATGCTGC,-0.0877
22,GAACCAGC,-0.126
23,CTATCTGA,-0.328
24,GCCCGATA,0.0679
25,ACGCCGTA,0.0546

row,Sequence,PBM E-score
1,AGGTAACG,-0.0647
2,AGGAGTCC,0.13
3,ACATCAGC,-0.0321
4,AATTCCCG,0.345
5,AATCGGAG,0.466
6,GTGTCGCA,0.00208
7,ACTCCCAC,-0.035
8,GCCCGGTA,0.26
9,CCGAGTAG,0.197
10,ACCGGCCG,0.392
11,CATCGGAA,0.396
12,AAGCTCCC,-0.139
13,AACACAAT,-0.152
14,TGGACGAA,-0.116
15,ACGCCCGG,0.305
16,CCAAAGCA,-0.107
17,AGTCCTAT,-0.0902
18,GAGCCGCA,0.0873
19,CGTATTTA,0.0653
20,CGTCTATC,0.0841
21,CGGCCGGA,0.424
22,CCGCGGAG,0.449
23,ATGCTACG,-0.0841
24,CCCGGATA,0.351
25,CACGTCAC,-0.147

row,Sequence,PBM E-score
1,ACGAGTCG,-0.159
2,GTACCAGA,-0.28
3,ACCAGAGT,-0.219
4,CGGATCCG,0.438
5,CAAGTGCA,-0.362
6,AGAGGTGC,0.0557
7,CCACCGAA,-0.0526
8,ACTCCAAG,-0.198
9,CAAGGAGA,-0.105
10,CAATTCCG,0.465
11,CAAGTCCG,0.455
12,ATCCGGGC,0.406
13,GTGTACGA,-0.00044
14,ACCATAGA,0.00619
15,ACGCGAAC,-0.00887
16,CATTCAAG,-0.154
17,ATACAGCA,-0.0117
18,GAGTTCAC,0.0107
19,GCCGGTAA,0.341
20,CGGAGATC,0.479
21,CGCCCAAC,0.0317
22,CCTCCTGC,-0.182
23,ACCGCGGT,0.178
24,GCGGATAA,0.314
25,GCCGGCGC,0.396

row,Sequence,PBM E-score
1,AGTCCAAG,-0.236
2,TGTCCGAA,0.407
3,TGGAGACA,-0.227
4,CCGGTAAG,0.337
5,CTGAGCGC,-0.145
6,AACGCCGT,0.272
7,ATCGGGGC,0.296
8,AGGCTGCA,-0.242
9,TCCGGACA,0.456
10,AACTGCCA,-0.249
11,CTCTCCGC,0.325
12,ATCGGATA,0.393
13,TCCCGGGA,0.398
14,CTCCGGGC,0.448
15,GGTTCGTA,-0.0544
16,GCGTTCGA,-0.11
17,GCGTCGGA,0.438
18,CCCACCGG,0.41
19,ATCCGCGC,0.251
20,CCTCCGGC,0.448
21,CCAGAGCG,-0.00204
22,CGGAGTGC,0.438
23,ACACCGCT,0.00228
24,ACGAACCA,-0.125
25,ACCGCCCA,0.154

row,Sequence,PBM E-score
1,ATCAGAGA,-0.213
2,CACACCCA,-0.107
3,CGCCGGGC,0.378
4,ATCTGTGC,-0.167
5,AGGAATCA,-0.0846
6,CGGACCGC,0.392
7,ACCCGGCG,0.258
8,CCCTCGGA,0.394
9,GTAAACAA,-0.0542
10,CGGAGTAA,0.468
11,TGCGGAAA,0.334
12,TACCCGGA,0.395
13,ATTTCTGC,0.184
14,AATCGGAA,0.416
15,CATCGGCG,0.304
16,CGGAGTAC,0.462
17,CGGAAGTC,0.396
18,GACTCCAA,-0.221
19,CAGGCGGA,0.327
20,TAAGGAAA,-0.131
21,CCGGACAA,0.444
22,AGTCCCCC,-0.261
23,GGCATCTA,-0.0448
24,ACCCGGAC,0.396
25,ACAGCAGC,-0.191

row,Sequence,PBM E-score
1,ACCTTCTA,-0.186
2,CCACATCC,0.0271
3,ATCCCCGC,0.393
4,GGCTCCCA,-0.145
5,GGTCGGAC,0.355
6,GCGGAGCC,0.394
7,CAACCCCC,-0.0384
8,ATTCTCCA,-0.052
9,CATCTCCC,0.216
10,ACCCACAA,0.00936
11,TCCGAACA,0.429
12,CCGGGAGA,0.362
13,ATCCTCCA,-0.301
14,CAACCCGG,0.229
15,CCCAGAGA,-0.233
16,CATCGGTC,0.15
17,AAGACGCA,-0.074
18,CGGATTTC,0.448
19,CTCGGCGA,0.354
20,AAGGAGCA,-0.0618
21,AATTCCCA,-0.035
22,CGGAACTA,0.422
23,CCGCCGTC,0.218
24,ACATCGAG,-0.288
25,GTGGCCCA,-0.196

row,Sequence,PBM E-score
1,AGGGGTTA,-0.171
2,CGGGAGCA,0.108
3,GCGGATCC,0.271
4,GCAGGATA,-0.221
5,TCCGGCCA,0.409
6,ATGAATTA,-0.228
7,AGTTGTGG,-0.0534
8,GATCGGAC,0.434
9,AGGATGTC,-0.0871
10,CTTTGGTA,-0.0286
11,AAGCGGAG,0.355
12,GGAACTCA,0.189
13,CGGAAAAG,0.373
14,CAATCCGA,0.251
15,ACCGGAGA,0.475
16,CTCCCCGA,0.268
17,AAGCGTCT,-0.176
18,GACCGGAA,0.389
19,CCCGACAA,0.281
20,AAATGCCC,-0.0631
21,CAGCCGGG,0.166
22,AGCAGCCA,-0.259
23,AGAACTCC,0.276
24,CTACGGAG,0.398
25,ATTCGGAG,0.422

row,Sequence,PBM E-score
1,AATTTGAG,-0.15
2,CACGGAAA,0.328
3,AACTGTGG,-0.0559
4,CCGATCGA,0.226
5,GACGGATA,0.249
6,CCCCCCGA,0.083
7,AGAACGGA,0.256
8,CTTCCGTA,0.215
9,CCCCGGCA,0.318
10,ATCTGAAA,-0.039
11,ATTTTAAA,0.0686
12,ATACGGAA,0.345
13,CCATCGCC,0.075
14,TAGATAAA,-0.0204
15,CCCGGGGA,0.358
16,AGCGTCTG,-0.136
17,CACCTCCG,0.425
18,GCGAGTCA,-0.0556
19,GCGGAATA,0.396
20,AATGGTAA,0.0806
21,ATACCCCA,0.00063
22,CGCCTAAA,-0.186
23,ATTCCGGC,0.463
24,CTCCAGCA,-0.256
25,AACCCTAA,-0.0663

row,Sequence,PBM E-score
1,CGAACGGA,0.312
2,AGTAAGTG,-0.128
3,ATCTCGGA,0.406
4,GCGGTGTA,0.132
5,CCCCCGGC,0.254
6,CAAGATTG,-0.151
7,GGCGCACA,0.145
8,CGGACAAA,0.425
9,CCATCGGA,0.415
10,GGGGTCAC,-0.0137
11,AGTCCGGC,0.44
12,ATAGTCCC,-0.153
13,AGTCCTAA,-0.163
14,AAGGCCGC,0.188
15,ATCGGACC,0.412
16,CAGGAGCG,-0.00543
17,AAGCCTCC,0.0849
18,GCTGGAGA,-0.271
19,AGGCCTTC,-0.221
